Compounds with a hit are over-represented: about 12% of the library has one in this group of screens.
JMJD2A Tudor – JMJD2A Tudor domain (human) inhibition | O75164 | AlphaScreen JMJD2A-Tudor / H3K4me3 peptide binding | Potency, µM (doses to about 114 µM), without a hit: at the top dose activity change, negative = inhibition, actives largely listed as inhibitors | 390,000 compounds, 4.4% hits; further: on the % scale 0 is the no-effect control and ±100 the full control effect; nearly all actives have a fitted effect of over 50% in size
HP1b chromo inh – inhibitors of HP1-beta chromodomain binding to methylated histone tails; AID 540317; AlphaScreen HP1-beta / biotin-H3K9me3 peptide binding; P83916; Potency, µM (highest dose often 114 µM), inactives show at the top dose activity change, negative = inhibition, actives largely listed as inhibitors; 390,000 compounds, 0.56% hits; further: nearly all actives have a fitted effect of over 70% in size
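AlphaScreen: HP1-beta (50 nM) preformed 30 min with biotin-H3(1-18)K9me3 peptide (50 nM) in PBS pH 7.4, 0.01% Tween-20. Compound added for 30 min at RT, then streptavidin donor/nickel chelate acceptor beads (10 ug/mL) for 30 min.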
PLK1 PBD block – PLK1 (human) polo-box domain binding inhibition | Plk1 PBD binding of FITC phosphopeptide, fluorescence polarization | Potency, µM, without a hit: max response, negative = inhibition, hits mostly inhibitors | 360,000 compounds, 2.8% hits | P53350; further: series mostly up to about 57 µM; on the % scale 0 is the no-effect control and ±100 the full control effect; nearly all actives have a fitted effect of over 65% in size
BAZ2B inh – BAZ2B (human) inhibition | Q9UIF8 | AlphaScreen BAZ2B-H3K14Ac peptide displacement | Potency, µM (series often up to 114 µM), for the others: at the highest dose activity change, negative = inhibition, most hits filed as inhibitors | 360,000 compounds, 4.4% hits; further: on the % scale 0 is the no-effect control and ±100 the full control effect; nearly all actives have a fitted effect of over 60% in size
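In this displacement format the biotinylated H3(5-23) peptide acetylated at Lys14 serves as ligand at 50 nM, with BAZ2B at 50 nM in PBS pH 7.4 containing 0.01% Tween-20. Donor and acceptor beads are 10 ug/mL final.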
Sfp inh – blocks B. subtilis Sfp PPTase activity; Q9F4F7; Biochemical Sfp PPTase activity, qHTS; Potency, µM, without a hit: largest response in the series, negative = inhibition, hits mostly inhibitors; 310,000 compounds, 3.5% hits; AID 1490;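 further: the enzyme is Sfp with the accession as filed and its product quenches rhodamine fluorescence; 0% = enzyme reaction without inhibitor and -100% = no enzyme wells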
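After 15 min at room temperature with compound, 15 nM Sfp received 5 uM rhodamine-CoA plus 12.5 uM BHQ-2-ybbR (50 mM Hepes pH 7.6, 10 mM MgCl2). Rate came from the fluorescence difference over 30 min, ex 525/em 598 nm.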
G9a block – blocks human histone lysine methyltransferase G9a | G9a H3K9 monomethylation, AlphaScreen, 2 h | Potency, µM (highest dose often 102 µM), inactives show top-dose activity, negative = inhibition, most hits filed as inhibitors | 350,000 compounds, 8.8% hits | AID 504332; further: on the % scale 0 is the no-effect control and ±100 the full control effect; nearly all actives have a fitted effect of over 75% in size
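Enzyme 20 nM + cpd, 15 min RT; add b-H3K9 pep 500 nM / SAM 20 uM; 2 h RT; anti-H3K9me1 Ab 0.5 ug/mL + SA donor / anti-rabbit acceptor beads 20 ug/mL each, 10 min; AlphaScreen read.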
* marks the source's active call; other numbers are inactive results; ? = inconclusive; · = no result given; [ ] = another dose, or the depositor's remark. The call rests on the fitted dose curve; in most records, active means well fitted curve in the direction sought with a large enough effect; inconclusive means small, poorly fitted or top-dose-only effect, or another doubt; inactive means no such curve, though single readings can be large; an effect the other way counts as inactive or inconclusive. Potency means the concentration at half of the fitted maximal effect.

SMILES	JMJD2A Tudor	HP1b chromo inh	PLK1 PBD block	BAZ2B inh	Sfp inh	G9a block
CC1=NN(c2cccc(Cl)c2)C(=O)C1	-24%	10%	-8%	?	5%	3%[59 µM]
CCCOc1ccc(OC(=O)c2c(-c3ccccc3Cl)noc2C)cc1	64%	78%	·	43%	·	57%[59 µM]
O=C(Cn1cnc2sc3c(c2c1=O)CCCC3)NCC(=O)Nc1ccc(F)cc1F	-2%	21%	-8%	-20%	-7%	39%
COc1ccc(Br)cc1CNCc1c(C(=O)O)c(C)n(Cc2ccccc2C)c1C	?	0%	·	?	·	-26%[59 µM]
N#C/C(=C(/O)CCl)c1nc(-c2ccccc2)cs1	-36%	-7%	?	?	-15%	·
CC(C)C(=O)c1cc2c(cc1NC(=O)Nc1cccc3ccccc13)OCCO2	·	·	·	12%	16%	5%[59 µM]
CNc1nc(-c2ccccn2)nnc1-c1ccccc1	5.6µM*	30%	-9%	0.89µM*	63µM*	2%[12.7 µM]
Cc1cccc2cc3c(N)c(C#N)sc3nc12	11%	112%	-6%	9%	8%	7.9µM*
CC1C/C(=C/c2cccs2)C(=O)/C(=C/c2cccs2)C1 (stereo not given)	?	?	-4%	?	-5%	35µM*
Cc1cc(C)c2oc(C(=O)Nc3sc4c(c3C(=O)NCc3ccco3)CCC4)cc(=O)c2c1	-6%	49%	·	-1%	·	0%[59 µM]
C/C(=N\NC(=S)NC(C)C)c1ccc2c(c1)OCCO2	?	50µM*	-27%	?	-7%	?
Nc1nonc1C(=O)NCCNCc1ccc(Cl)c(Cl)c1	-3%	49%	·	-15%	·	4%[59 µM]
Oc1ccc(Br)cc1CNc1cccc2cccnc12	?	19%	-16%	?	-1%	16%[0.501 µM]
CC(=O)OC[C@H]1O[C@@H](O/N=C/[C@@H](C)[C@H](OCc2ccccc2)C(C)C)[C@H](OC(C)=O)[C@@H](OC(C)=O)[C@@H]1OC(C)=O	·	·	·	-9%	1%	50µM*
O=C1CC(C(=O)Nc2cc(Cl)ccc2Cl)n2ncnc2N1 (stereo not given)	-5%	55%	4%	5%	17%	10µM*
Cc1ccccc1NC(=O)CC1SCCNC1=O (stereo not given)	-11%	4%	-13%	7%	22µM*	16%[59 µM]
CC(=O)N1CCN(c2ccc(NC(=O)c3ccc(OCc4ccccc4)cc3)cc2)CC1	?	14%	15µM*	-2%	-9%	12%[59 µM]
COc1ccccc1OCC(=O)Nc1ncc(C)s1	-11%	28%	-11%	-2%	·	15%[12.7 µM]
O=C(Nc1c(Br)cc2c(c1Br)Cc1ccccc1-2)C(Cl)Cl	-10%	25%	0%	·	·	·
O=C(Cn1nnc(-c2ccccc2)n1)NNC(=O)c1ccccc1	-11%	?	-17%	-18%	-27%	40µM*
Cc1ccc(Sc2cc(NCCCO)c([N+](=O)[O-])c3nonc23)cc1	-12%[11.4 µM]	-5%	24µM*	-25%	-24%	50µM*
CC(=O)c1ccc(NC(=O)CC2Oc3ccc(C)cc3NC2=O)cc1 (stereo not given)	-17%	8%	·	-1%	·	-21%[59 µM]
c1cncc(-c2nc(-n3ccnc3)c3ccccc3n2)c1	·	·	·	·	20%	-38%[0.501 µM]
CCOC(=O)C1=C(CS(=O)(=O)c2ccc(F)cc2)NC(=O)NC1c1ccc(O)c(O)c1 (stereo not given)	-30%	-21%	-12%	-34%	-8%	14µM*
O=C(Cc1ccc(Cl)cc1Cl)Nc1cccc(S(=O)(=O)Nc2ccccc2F)c1	?	?	1.2µM*	?	8.9µM*	1.6µM*
SMILES	JMJD2A Tudor	HP1b chromo inh	PLK1 PBD block	BAZ2B inh	Sfp inh	G9a block
CCc1c(C(C)S(=O)(=O)c2ccccc2)[nH]c(=O)n1CC (stereo not given)	?	-32%	15µM*	-13%	50µM*	3.5µM*
Cc1noc(C)c1-c1ccc2ncnc(Nc3ccccc3)c2c1	·	·	·	·	6%	5%[0.501 µM]
CCOc1ccccc1N1CCN(c2nc(N)c(C#N)c(CC#N)c2C#N)CC1	-30%	6%	-19%	?	16µM*	?
NC(Cc1ccc(C(F)(F)F)cc1)c1csc(Nc2cc(NCc3ccco3)ncn2)n1 (stereo not given)	·	·	-3%	·	·	·
Cc1nc2scc(C)n2c(=O)c1S(=O)(=O)NCCc1ccc(Cl)cc1	-5%	18%	-7%	2%	27%	12%
CCOCCCNC(=O)/C(C#N)=C/c1cc(C)c(O)c(C)c1	-12%	53%	2%	-8%	13%	-50%
Cc1ccc(CC(=O)Nc2c(C(=O)N3CCN(c4ccccc4)CC3)oc3ccccc23)cc1	-21%	9%	·	-14%	·	-7%[59 µM]
O=C(c1ccc(F)cc1)N1CCCCC(S(=O)(=O)c2ccccc2)C1=O (stereo not given)	-5%	30%	3%	-1%	79µM*	?
Cc1cccc(C)c1NC(=O)CSc1nnc(NC(=O)CN2CCOCC2)s1	89µM*	11%	-7%	?	-17%	7%[0.0925 µM]
CCN(CC)C(=O)Cn1cc(S(=O)(=O)CC(=O)Nc2ccc3c(c2)OCCO3)c2ccccc21	4%	40%	-3%	·	13%	56µM*
Cc1ccc(NS(=O)(=O)c2cc([N+](=O)[O-])ccc2NNC(=S)Nc2cc(C)ccc2C)c(C)c1	40µM*	?	?	32µM*	-72%	2.5µM*
C#CCOCCOCCOCCNc1nc(N2CCN(C(=O)C([C@@H](C)CC)n3cc(C(N)CC(C)C)nn3)CC2)nc(N2CCN(C(=O)[C@H](CCC(=O)O)n3cc(C(N)CC(C)C)nn3)CC2)n1 (stereo not given in full)	79µM*	20%	-11%	79µM*	0%	-39%[12.7 µM]
CN1CCN(/N=C/c2nc(-c3ccc(Cl)cc3)n3ccccc23)CC1	?	-19%	-22%	50µM*	13%	16µM*
CCN1C(=O)/C(=C\N2CCN(C)CC2)SC1=S	-19%	24%	-2%	-32%	5%	-28%
O=C(N/N=C/c1cc(Br)c(Br)o1)c1ccc2c(c1)OCCO2	40µM*	?	-10%	45µM*	4.5µM*	·
CS(=O)(=O)C1=NSC2=NC(=O)/C(=C\c3ccc(OS(=O)(=O)c4ccccc4)cc3)C(=N)N21	?	-10%	30µM*	50µM*	-6%	·
CC(C)C[C@@H](CNCC(=O)[C@H](CC(C)C)NC(=O)c1[nH]cnc1C(=O)N[C@@H](C)CN)NC(=O)c1nc[nH]c1C(=O)N[C@@H](Cc1ccccc1)C(=O)O	-29%	35%	-6%	·	·	·
COC(=O)c1c(-c2cccc(C)c2)csc1N	?	?	-21%	?	-28%	?
CN(c1ccccc1)S(=O)(=O)c1cccc(C(=O)Nc2ccc(N3CCOCC3)cc2)c1	?	-29%	-4%	?	·	56µM*
Cc1nn(C)cc1-c1csc(N)n1	-12%	22%	-4%	-27%	2%	-16%[59 µM]
COc1ccc(-c2c3c(=O)n(C)c(=O)n(C)c3cn2-c2cc(OC)ccc2OC)cc1	?	-24%	-20%	?	-11%	45µM*
O=S(=O)(c1ccc(=S)[nH]c1)N1CCOCC1	11µM*	-19%	7.5µM*	-5%	·	?

Screens from PubChem BioAssay.
